The text below walks through data of PubChem BioAssay (NCATS).

“And” between values parts separate entries of the source, which are not always exact repeats. Equal values may be shown once. Results filed as inconclusive are left out. The source made the active and inactive calls. Calls come from the whole dose curve; as a rule, active = well fitted cell-killing curve with a large enough effect; inconclusive = small, poorly fitted or top-dose-only effect; inactive = flat fitted curve, though single readings scatter. Non-standard residues stand in square brackets, D forms with d. Residues, ends and D or L forms follow the SMILES beside them. *: point of attachment. Sta = CC(C)C[C@H](N)[C@@H](O)CC(=O)O; Isovaleryl = CC(C)CC(=O)*
Potency is the fitted concentration of half-maximal effect.

This experiment can be described thus: qHTS of pediatric cancer cell lines to identify multiple opportunities for drug repurposing: Confirmatory screen for A673 cells (AID 1347110).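 For activity change, negative = cytotoxicity: plate controls were DMSO neutral control for no effect and bortezomib positive control for full effect.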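 Note: cells exposed to compound for 48 h before the viability read; nearly all actives have a fitted effect of over 65% in size.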 The note with it: A673 Ewing sarcoma cell viability; series mostly up to 45.9 µM; activity change, negative = cytotoxicity: at the top concentration. The text has this:
Drug repurposing or repositioning has been offered as a strategy for drug development in oncology programs. This approach has special potential for childhood cancers and other rare or orphan diseases, where the expected return on new drug development has been a disincentive to pharmaceuticals.
In this project we exploit the poly-pharmacology of drugs to discover new indications via phenotypic screening of a panel of 19 well-characterized cell lines derived from solid tumors seen in children and adolescents. The goal is to identify approved drugs with previously unrecognized anticancer properties that has the potential to reveal new mechanisms and biological processes involved in carcinogenesis or drug resistance. We employed a titration-based paradigm (quantitative high-throughput screening or qHTS), where all compounds were tested at multiple concentrations for their effect on cell viability. Concentration-response curves (CRCs) were derived directly from the primary screen, and both potency and efficacy values were used to identify compounds with robust bioactivity profiles. We screened the NIH Chemical Genomics Center (NCGC) Pharmaceutical Collection (NPC) and Mechanism Interrogation Plate (MIPE) small molecule collections of approved and investigational compounds against these cell lines; and measured metabolically active cells after 48 hours of compound treatment as a proxy for cell viability.
Assay Submitter: Nathalia J. Martinez, National Center for Advancing Translational Sciences, National Institutes of Health, Rockville, MD, USA; email: natalia.martinez@nih.gov.
[1] Shen, M et al. Quantitative high-throughput phenotypic screening of pediatric cancer cell lines identifies multiple opportunities for drug repurposing. Oncotarget 2017 Dec 19;9(4):4758-4772. PMID 29435139.
The cells were obtained from University of North Carolina (UNC), Pediatric Preclinical Testing Program (PPT), and Coriell Institute (CI).
qHTS cell viability assay:
Cells were assayed in growth media at a density of 500-1,000 cells/well. Five microliters of cells were dispensed into 1,536-well, white, solid-bottom, TC-treated plates (Greiner Bio One) using a multidrop dispenser and incubated at 37 degrees C, 5% CO2, under a humidified atmosphere for 5 hours. Twenty-three nanoliters of compounds and controls (neutral control DMSO or positive control bortezomib at final concentration of 2.3 uM) were subsequently transferred by Kalypsys pintool. For primary screens, the MIPE collection was tested at 11-point dilutions (final concentrations range from 0.78 nM to 46 µM) and the NPC collection at 8-point dilutions (final concentrations range from 0.59 nM to 46 µM). Compounds tested in follow-up screens were assayed at 11-point dilutions. Cells were incubated for 48 hours, followed by addition of 3 uL of CellTiter-Glo (Promega). After a 15min incubation at room temperature, samples were analyzed for luminescence intensity using a ViewLux High-throughput CCD imager equipped with clear filters.
(In general: qHTS replaces the single test concentration by a dilution series.)
Take `CC[C@]1(O)C[C@H]2CN(CCc3c([nH]c4ccccc34)[C@@](C(=O)OC)(c3cc4c(cc3OC)N(C=O)[C@H]3[C@@](O)(C(=O)OC)[C@H](OC(C)=O)[C@]5(CC)C=CCN6CC[C@]43[C@@H]65)C2)C1`: the Potency was 14.7 nM (active) and 18.5 nM (active).
For the compound `O=C(CCc1ccc(O)cc1)c1c(O)cc(O)cc1O`, the “activity change, negative = cytotoxicity” value is 9.89% (inactive).
In the case of `O=C1c2c(O)cc(O)cc2OC(c2ccc(O)c(O)c2)C1O` (stereo unspecified), the compound was called inactive.
With `CCc1nc(N)nc(N)c1-c1ccc(Cl)cc1`, the Potency was 0.329 µM (active).
Regarding `CN(C)c1ccc(O)c2c1C[C@H]1C[C@H]3[C@H](N(C)C)C(=O)C(C(N)=O)=C(O)[C@@]3(O)C(=O)C1=C2O`, the “activity change, negative = cytotoxicity” value is -6.17% (inactive).
In the case of `Nc1ncn([C@H]2C[C@H](O)[C@@H](CO)O2)c(=O)n1`, the “activity change, negative = cytotoxicity” value is 6.93% (inactive).
For the compound `CC(C)C[C@H](NC(=O)[C@H](Cc1ccccc1)NC(=O)c1cnccn1)B(O)O`, the Potency was 0.0465 µM (active).
Turning to `c1cnc2cc3c(cc2n1)C1CNCC3C1`, the compound was classed as inactive.
Take `Cc1ccc(NC(=O)c2ccc(CN3CCN(C)CC3)cc2)cc1Nc1nccc(-c2cccnc2)n1`: the “activity change, negative = cytotoxicity” value was 3.02% (inactive).
With `COc1cc(C(C)=O)ccc1OCCCN1CCC(c2noc3cc(F)ccc23)CC1`, the “activity change, negative = cytotoxicity” value is 12.5% (inactive).
Still for that read-out and setting: then `Nc1nc(OCc2ccccc2)c2[nH]cnc2n1`, with 5.74% (inactive).
As for `CCCCc1ccc2nc(NC(=O)OC)[nH]c2c1`, the Potency was 0.329 µM (active).
In the case of `Cc1c(C(=O)NN2CCCCC2)nn(-c2ccc(Cl)cc2Cl)c1-c1ccc(Cl)cc1`, the Potency was 20.8 µM (active).
For `O=C(NCC1CCCCN1)c1cc(OCC(F)(F)F)ccc1OCC(F)(F)F` (stereo unspecified), the Potency was 1.31 µM (active).
As to `CC(=O)O[C@H]1C(=O)[C@@]2(C)C([C@H](OC(=O)c3ccccc3)[C@]3(O)C[C@H](OC(=O)[C@H](O)[C@@H](NC(=O)c4ccccc4)c4ccccc4)C(C)=C1C3(C)C)[C@]1(OC(C)=O)CO[C@@H]1C[C@@H]2O` (stereo partly specified), the Potency is 0.0147 µM (active).
Same read-out and setting: then `CCN(CC)C(=S)SSC(=S)N(CC)CC`, with 0.522 µM (active); and `Clc1ccc(C(Cn2ccnc2)OCc2ccc(Sc3ccccc3)cc2)c(Cl)c1` (stereo unspecified), with 1.17 µM (active).
For `CCN(CCO)CCCC(C)Nc1ccnc2cc(Cl)ccc12` (stereo unspecified), the “activity change, negative = cytotoxicity” value was -28.1% (inactive).
For the compound `Oc1ccc(-c2nc(-c3ccc(F)cc3)c(-c3ccncc3)[nH]2)cc1`, the Potency was 1.17 µM (active).
On to `Cc1nc(Nc2ncc(C(=O)Nc3c(C)cccc3Cl)s2)cc(N2CCN(CCO)CC2)n1`, for which the Potency is 20.8 µM (active).
As for `CS(=O)(=O)OCCCCOS(C)(=O)=O`, the Potency is 16.5 µM (active).
For the compound `C[C@]12CCC(=O)C=C1CC[C@@H]1[C@H]2[C@@H](O)C[C@@]2(C)[C@H]1CC[C@]2(O)C(=O)CO`, the “activity change, negative = cytotoxicity” value is -9.03% (inactive).
Turning to `Nc1ccn([C@@H]2O[C@H](CO)[C@@H](O)C2O)c(=O)n1` (stereo partly specified), the Potency is 16.5 µM (active).
As for `Nc1nc(Cl)nc2c1ncn2[C@H]1C[C@H](O)[C@@H](CO)O1`, the Potency was 3.69 µM (active).
Consider `CCCOc1ccc2nc(NC(=O)OC)[nH]c2c1`, for which the Potency was 1.17 µM (active).
On to `CN(C)c1ccc2nc3ccc(=[N+](C)C)cc-3sc2c1`, for which the Potency was 8.27 µM (active).
On to `Cc1cc(C2CCCCC2)n(O)c(=O)c1`, for which the Potency is 11.7 µM (active).
`CCN(CC)CCOc1ccc(Nc2ncc3cc(-c4c(Cl)cccc4Cl)c(=O)n(C)c3n2)cc1`: the Potency was 0.185 µM (active).
In the case of `CC(C)CC(=O)N[C@H](C(=O)N[C@H](C(=O)N[C@@H](CC(C)C)[C@@H](O)CC(=O)N[C@@H](C)C(=O)N[C@@H](CC(C)C)[C@@H](O)CC(=O)O)C(C)C)C(C)C` (Isovaleryl-VV[Sta]A[Sta]-OH), the Potency is 1.47 µM (active).
As for `Clc1ccc(C(Cn2ccnc2)OCc2ccsc2Cl)c(Cl)c1` (stereo unspecified), the Potency is 20.8 µM (active).
With `C=C(c1ccc(C(=O)O)cc1)c1cc2c(cc1C)C(C)(C)CCC2(C)C`, the compound was classed as inactive.
